Results published in PubChem BioAssay (Tox21).
Unmarked numbers belong to inactive results. Inconclusive results are not listed. A call without a number means that no potency is given here. Activity calls are given as the source filed them. Calls come from the whole dose curve; as a rule, active = well fitted curve in the direction sought with a large enough effect in the repeat runs; inconclusive = weak or mixed curves; inactive = no such curve, though single readings can be large; an effect the other way counts as inactive or inconclusive. Where a SMILES comes first, the peptide text is derived from it. [ ]: non-standard residue; d: D form. pGlu = O=C1CC[C@@H](C(=O)O)N1

Assays:
[1] = Human pregnane X receptor (PXR) small molecule agonists, qHTS cell viability counter screen (AID 1346977); note: nearly all actives have a fitted effect of over 50% in size
In short: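 HepG2 cells stably carrying the PXR-Luc reporter are cultured with 5% charcoal-stripped FBS and treated with compounds for 24hr. CellTiter-Fluor is added at 23hr and fluorescence is read after 1hr.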

[2] = Caspase-3/7 induction in HepG2 cells by small molecules, qHTS assay (AID 1346978); note: nearly all actives have a fitted effect of over 15% in size
In short: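 Caspase-3/7 induction was measured by Caspase-Glo 3/7 luminescence (30 min, room temperature) after a 17 hr compound exposure of wild-type HepG2 cells seeded at 2,000 per well and pre-incubated 5 hr.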

[3] = Caspase-3/7 induction in CHO-K1 cells by small molecules, qHTS assay (AID 1346980); note: nearly all actives have a fitted effect of over 15% in size
In short: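 Luminescent Caspase-Glo 3/7 read (30min, room temperature) quantified apoptosis induction. Cells were wild-type CHO-K1, treated with compound for 17hr at 37 C and 5% CO2.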

[4] = Caspase-3/7 induction in HepG2 cells by small molecules, qHTS cell viability counter screen (AID 1346981); note: series mostly up to about 92 µM; nearly all actives have a fitted effect of over 30% in size
In short: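 Treatment of HepG2 cells with DMSO-delivered compounds ran 16 hr at 37 C following a 5-hr pre-incubation of 2,000 cells/well. CellTiter-Fluor fluorescence, read after 1 hr, served as the viability measure in a qHTS format.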

[5] = target: Nuclear receptor subfamily 1 group I member 2 (Homo sapiens) (UniProt O75469); test: Human pregnane X receptor (PXR) small molecule agonists, qHTS assay (AID 1346982); note: nearly all actives have a fitted effect of over 35% in size; note: potency is the fitted concentration of half-maximal effect
In short: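 Stable HepG2 line reporting PXR-mediated CYP3A4 expression via luciferase. Treatment: 24 hr with compounds in DMSO at 37 C. Detection: ONE-Glo luminescence.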

[6] = target: Cytochrome P450 2D6 (Homo sapiens) (UniProt P10635); test: Cytochrome P450 Family 2 Subfamily D Member 6 (CYP2D6) small molecule antagonists: luciferase reporter qHTS assay (AID 1671196); note: nearly all actives have a fitted effect of over 50% in size; note: potency is the fitted concentration of half-maximal effect; for activity change, negative = inhibition: series mostly up to about 120 µM
In short: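 Chemicals tested for interference with CYP2D6 activity; proluciferin substrate, NADPH regeneration, 1 h at room temperature, luminescent detection.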

[7] = Caspase-3/7 induction in CHO-K1 cells by small molecules, qHTS cell viability counter screen (AID 1346979); note: nearly all actives have a fitted effect of over 35% in size; note: potency is the fitted concentration of half-maximal effect
In short: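 Seeding: 1,500 CHO-K1 cells/well. Rest: 5hr, 37C. Treatment: compounds in DMSO, 16hr. Read: CellTiter-Fluor, 1hr, fluorescence.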

[8] = target: Nuclear receptor subfamily 1 group I member 2 (Rattus norvegicus) (UniProt Q9R1A7); test: Rat pregnane X receptor (rPXR) activation by small molecules, qHTS assay (AID 1346983); conditions: rPXR luciferase reporter cells, One-Glo luminescence, 24 h; max activation: stronger effect = higher value; note: nearly all actives have a fitted effect of over 20% in size
In short: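 Luminescent readout (One-Glo luciferase, 30 min room temperature) followed 24 hr compound treatment at 37 C of rPXR cells plated 2,000 per well and preincubated 5hr; qHTS format with compounds delivered in DMSO.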

[9] = target: Nuclear receptor subfamily 1 group I member 2 (Homo sapiens) (UniProt O75469); test: CYP3A4 induction through human pregnane X receptor (PXR) by small molecules, qHTS assay (AID 1346984); note: nearly all actives have a fitted effect of over 40% in size
In short: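 After 24 h at 37C with compound, DPX-2 cells (HepG2, co-transfected PXR response element and CYP3A4 promoter-luciferase) got 3uM final P450-Glo Luciferin-IPA for 3 h; One-Glo luminescence followed.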

[10] = target: Nuclear receptor subfamily 1 group I member 2 (Homo sapiens) (UniProt O75469); test: Human pregnane X receptor (PXR) activation by small molecules, qHTS assay (AID 1346985); note: nearly all actives have a fitted effect of over 40% in size
In short: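 DPX-2 cells (HepG2 co-transfected with a PXR response element and a CYP3A4-promoter luciferase construct) were seeded at 2,000 per well, rested 5 hr at 37C, then exposed to DMSO-dissolved compounds for 24 hr. Activation was read as luciferase luminescence.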

Sequence of Cytochrome P450 2D6 (Homo sapiens) (P10635 whole entry, looked up): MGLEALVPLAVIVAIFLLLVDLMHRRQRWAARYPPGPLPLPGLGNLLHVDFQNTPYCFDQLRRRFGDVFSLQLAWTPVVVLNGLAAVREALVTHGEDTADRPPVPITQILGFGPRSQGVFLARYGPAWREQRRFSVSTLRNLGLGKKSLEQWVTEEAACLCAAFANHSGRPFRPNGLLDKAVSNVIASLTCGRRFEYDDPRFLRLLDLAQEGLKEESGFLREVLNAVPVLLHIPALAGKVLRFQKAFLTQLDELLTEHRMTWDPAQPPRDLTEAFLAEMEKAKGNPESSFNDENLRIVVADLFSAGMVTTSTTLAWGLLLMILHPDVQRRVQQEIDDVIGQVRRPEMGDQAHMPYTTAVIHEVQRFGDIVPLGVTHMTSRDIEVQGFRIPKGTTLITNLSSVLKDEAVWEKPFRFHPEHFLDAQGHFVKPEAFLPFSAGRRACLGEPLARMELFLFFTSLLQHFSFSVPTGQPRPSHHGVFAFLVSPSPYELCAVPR
Sequence of Nuclear receptor subfamily 1 group I member 2 (Rattus norvegicus) (Q9R1A7 whole entry, looked up): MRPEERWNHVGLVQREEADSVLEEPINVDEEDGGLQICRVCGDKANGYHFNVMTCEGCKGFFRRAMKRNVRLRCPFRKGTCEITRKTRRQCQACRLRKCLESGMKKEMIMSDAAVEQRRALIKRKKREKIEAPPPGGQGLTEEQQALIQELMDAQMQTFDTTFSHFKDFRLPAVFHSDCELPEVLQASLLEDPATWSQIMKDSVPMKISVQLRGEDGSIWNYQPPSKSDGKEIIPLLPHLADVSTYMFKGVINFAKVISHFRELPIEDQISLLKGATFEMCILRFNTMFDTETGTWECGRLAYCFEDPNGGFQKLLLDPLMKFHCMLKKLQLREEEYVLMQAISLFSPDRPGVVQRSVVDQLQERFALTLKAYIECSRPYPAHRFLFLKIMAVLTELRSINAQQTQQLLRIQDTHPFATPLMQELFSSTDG
Sequence of Nuclear receptor subfamily 1 group I member 2 (Homo sapiens) (O75469 whole entry, looked up): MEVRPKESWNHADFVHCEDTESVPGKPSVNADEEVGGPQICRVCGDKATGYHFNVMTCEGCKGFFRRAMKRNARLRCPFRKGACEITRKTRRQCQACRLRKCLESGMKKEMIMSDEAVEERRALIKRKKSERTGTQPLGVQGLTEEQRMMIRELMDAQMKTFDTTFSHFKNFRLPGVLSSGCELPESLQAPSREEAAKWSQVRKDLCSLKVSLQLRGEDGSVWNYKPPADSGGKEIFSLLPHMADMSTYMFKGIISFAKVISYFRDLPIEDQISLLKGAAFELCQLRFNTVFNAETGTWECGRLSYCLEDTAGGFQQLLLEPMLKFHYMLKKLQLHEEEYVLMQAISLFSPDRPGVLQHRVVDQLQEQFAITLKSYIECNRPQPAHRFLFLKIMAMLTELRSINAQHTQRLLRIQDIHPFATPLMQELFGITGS

CC(C)c1ccc2ncccc2c1
Potency [1]: inactive | outcome [2]: inactive | outcome [3]: inactive | Potency [4]: inactive | Potency [5]: inactive | Potency [6]: inactive

CCNC(=O)[C@@H]1CCCN1C(=O)[C@H](CCCN=C(N)N)NC(=O)[C@H](CC(C)C)NC(=O)CNC(=O)[C@H](Cc1ccc(O)cc1)NC(=O)[C@H](CO)NC(=O)[C@H](Cc1c[nH]c2ccccc12)NC(=O)[C@H](Cc1cnc[nH]1)NC(=O)[C@@H]1CCC(=O)N1 ([pGlu]HWSYGLRP-NHEt)
Potency [1]: inactive | outcome [2]: inactive | outcome [3]: inactive | Potency [4]: inactive | Potency [5]: inactive | Potency [6]: inactive

Cc1onc(-c2c(Cl)cccc2Cl)c1C(=O)Cl
Potency [1]: inactive | outcome [2]: inactive | outcome [3]: inactive | Potency [5]: inactive | Potency [6]: inactive

O=[N+]([O-])c1cncn1CCN1CCOCC1
Potency [1]: inactive | outcome [2]: inactive | outcome [3]: inactive | Potency [4]: inactive | Potency [5]: inactive | Potency [6]: inactive

CCC(C)(CCCC(C)C)OC(C)=O (configuration not stated)
outcome [2]: inactive | Potency [7]: inactive | outcome [3]: inactive | Potency [4]: inactive | Potency [5]: inactive | Potency [6]: inactive

CCC(C)(CN(C)C)OC(=O)c1ccccc1 (configuration not stated)
Potency [1]: inactive | outcome [2]: inactive | outcome [3]: inactive | Potency [4]: inactive | max activation [8]: -1.69%

c1coc(CNc2ncnc3nc[nH]c23)c1
outcome [2]: inactive | Potency [7]: inactive | outcome [3]: inactive | Potency [4]: inactive

O=C1c2ccccc2C(=O)c2cc(O)ccc21
outcome [2]: inactive | outcome [3]: inactive | Potency [5]: 17.2 µM (active)

C[N+](C)(C)CCCCCCCCCC[N+](C)(C)C
Potency [1]: inactive | Potency [7]: inactive | outcome [3]: inactive | Potency [4]: inactive | Potency [5]: inactive | max activation [8]: -3.83% | Potency [9]: inactive | Potency [10]: inactive | Potency [6]: inactive

O=C(O)c1cn(C2CC2)c2cc(N3CCNCC3)c(F)cc2c1=O
Potency [1]: inactive | Potency [7]: inactive | outcome [3]: inactive | Potency [4]: inactive | max activation [8]: -1.42%

CCN1C=CN(C)C1C (configuration not stated)
Potency [1]: inactive | outcome [2]: inactive | outcome [3]: inactive | Potency [4]: inactive | Potency [5]: inactive | Potency [6]: inactive

[K+]
outcome [2]: inactive | Potency [7]: inactive | outcome [3]: inactive | Potency [4]: inactive | Potency [5]: 27.3 µM (active) | Potency [6]: inactive

O=S(=O)(O)c1cccc2c(S(=O)(=O)O)cccc12
Potency [1]: inactive | outcome [2]: inactive | outcome [3]: inactive | Potency [4]: inactive | Potency [5]: inactive | Potency [6]: inactive

CC(C)CCCO
Potency [1]: inactive | outcome [2]: inactive | outcome [3]: inactive | Potency [4]: inactive | Potency [6]: inactive

Nc1ccn([C@@H]2O[C@H](CO)[C@@H](O)C2(F)F)c(=O)n1
Potency [1]: inactive | outcome [2]: inactive | outcome [3]: inactive | Potency [4]: inactive | max activation [8]: -12% | Potency [9]: inactive | Potency [10]: inactive | Potency [6]: inactive

O=C(c1ccccc1O)c1ccccc1O
Potency [1]: inactive | outcome [2]: inactive | outcome [3]: inactive | Potency [4]: inactive | Potency [5]: 60.5 µM (active) | Potency [6]: 24.9 µM (active)

Cc1ncc([C@@H](CCCCCCc2ccc3c(n2)NCCC3)CC(=O)O)cn1
Potency [1]: inactive | outcome [2]: inactive | outcome [3]: inactive | Potency [5]: inactive | Potency [6]: inactive

CC(=O)O[C@@]12CO[C@@H]1C[C@H](O)[C@@]1(C)C(=O)[C@H](O)C3=C(C)[C@@H](OC(=O)[C@H](O)[C@@H](NC(=O)OC(C)(C)C)c4ccccc4)C[C@@](O)([C@@H](OC(=O)c4ccccc4)[C@H]21)C3(C)C
Potency [1]: inactive | Potency [7]: 11.9 µM (active) | outcome [3]: inactive | Potency [5]: inactive | Potency [9]: inactive | Potency [6]: 38.9 µM (active)

NC(N)=NCCN1CCCCCCC1
activity change, negative = cytotoxicity [1]: -0.749% [at 0.349 µM] | caspase activation [2]: -1.67% [at 0.349 µM] | caspase-3/7 activation [3]: -0.223% [at 0.349 µM] | activity change, negative = cytotoxicity [4]: -1.53% [at 0.349 µM] | max activation [8]: -2.81%

CCCCCCCCCCCCSC
Potency [1]: inactive | outcome [2]: inactive | outcome [3]: inactive | Potency [4]: inactive | Potency [5]: inactive | Potency [6]: inactive

Cc1nc2ccc(CN(C)c3ccc(C(=O)N[C@@H](CCC(=O)O)C(=O)O)s3)cc2c(=O)[nH]1
Potency [1]: inactive | outcome [2]: inactive | outcome [3]: inactive | Potency [4]: inactive | max activation [8]: -1.92% | Potency [9]: inactive | Potency [10]: inactive | Potency [6]: inactive

C[C@H]1[C@H](NC(=O)/C(=N/OC(C)(C)C(=O)O)c2csc(N)n2)C(=O)N1S(=O)(=O)O (stereo in doubt)
Potency [1]: inactive | outcome [2]: inactive | outcome [3]: inactive | Potency [4]: inactive | max activation [8]: -2.74% | Potency [6]: inactive

CN1CCC(=C2c3ccccc3CCc3cccnc32)CC1
outcome [2]: inactive | Potency [7]: inactive | outcome [3]: inactive | Potency [4]: inactive | Potency [5]: inactive

CCOC(=O)COC(=O)c1ccccc1C(=O)OCC
Potency [1]: inactive | outcome [2]: inactive | outcome [3]: inactive | Potency [4]: inactive | Potency [5]: inactive | Potency [6]: inactive

CC1=NS(=O)(=O)c2cc(Cl)ccc2N1
Potency [1]: inactive | outcome [2]: inactive | outcome [3]: inactive | Potency [4]: inactive | Potency [6]: inactive

COc1cc2c(cc1OC)-c1cc3ccc(OC)c(OC)c3c[n+]1CC2
outcome [2]: inactive | outcome [3]: inactive | Potency [5]: inactive | Potency [6]: 9.02 µM (active)

CCCc1nn(C)c2c(=O)[nH]c(-c3cc(S(=O)(=O)N4CCN(C)CC4)ccc3OCC)nc12
Potency [1]: inactive | outcome [2]: inactive | outcome [3]: inactive | Potency [4]: inactive | Potency [6]: inactive

Cc1cc(C)c(N=Nc2c(O)c(S(=O)(=O)O)cc3cc(S(=O)(=O)O)ccc23)cc1C
activity change, negative = cytotoxicity [1]: -25% [at 8.39 µM] | caspase activation [2]: -0.299% [at 8.39 µM] | caspase-3/7 activation [3]: -0.604% [at 8.39 µM] | activity change, negative = cytotoxicity [4]: -13.8% [at 8.39 µM] | activity change, negative = inhibition [6]: -11.1% [at 10.5 µM]

O=[N+]([O-])c1ccc(/C=N\O)o1
Potency [1]: inactive | outcome [2]: inactive | outcome [3]: inactive | Potency [4]: inactive | max activation [8]: -2.63% | Potency [9]: inactive | Potency [10]: inactive | Potency [6]: inactive

CO[Si](C)(OC)c1ccccc1
Potency [1]: inactive | outcome [2]: inactive | outcome [3]: inactive | Potency [4]: inactive | Potency [5]: 30.6 µM (active) | Potency [6]: inactive
